From PubChem BioAssay (NCATS)
Several values for one entry are separate records, joined by “and”; a condition that tells them apart may be missing. Equal entries are not always repeated. Inconclusive results are not listed. Values without a mark were called inactive. Activity calls are given as the source filed them. Calls come from the whole dose curve; as a rule, active = well fitted cell-killing curve with a large enough effect; inconclusive = small, poorly fitted or top-dose-only effect, or effect the other way; inactive = flat fitted curve, though single readings scatter.

Experiment: MultiTox-Fluor Cytotoxicity Assay - LYMP1-002 - Live Cells (AID 955)
Conditions: LYMP1-002 lymphoblastoid live-cell protease fluorescence viability; series mostly up to 46.1 µM; viability change, negative = cytotoxic: at the top concentration
From the text: NIH Chemical Genomics Center [NCGC]
NIH Molecular Libraries Screening Centers Network [MLSCN]
National Institutes of Environmental Health Sciences [NIEHS]
National Toxicology Program [NTP]
We have developed a 1536-well cell-based assay for quantitative high throughput screening (qHTS) against a number of cell lines to determine in vitro cytotoxicity of small molecules. This particular assay uses a human lymphoblastoid cell line (LYMP1-002) purchased from Coriell Institute.
NCGC Assay Protocol Summary:
The MultiTox-Fluor Cytotoxicity Assay (Promega) is a homogeneous method to simultaneously measure the relative number of live and dead cells in culture by detecting changes in cell membrane integrity. There are two fluorogenic peptide substrates in the assay reagent. Viable cells are determined when the cell-permeant substrate (GF-AFC) enters the cell and is cleaved by protease from live cells resulting in liberated fluorophore. This live-cell protease activity restricted to viable cells is proportional to cell number. The dead cells are determined by using fluorogenic cell-impermeant peptide substrate (bis-AAF-R110) which cleaved by dead cell proteases leaking from damaged cell membrane.
Using the MultiTox-Fluor Cytotoxicity Assay, the relative number of live cells was measured in the lymphoblastoid cell line with complete culture medium following compound treatment for 16 hours. The assay was performed in opaque black Kalypsys 1536-well plates. In the screen, tetraoctylammonium bromide was used as positive control. Library compounds were measured for their ability to cause acute toxicity in the cell line, as reflected by a decrease in live cell protease activity, in a concentration-dependent manner. […] AC50 values were determined from concentration-response data modeled with the standard Hill equation.
qHTS protocol for MultiTox-Fluor Cytotoxicity assay
[Step] [Parameter] [Value] [Description]
1. Reagent; 5 uL; 2500 lymphoblastoid cells/well
2. Time; 5 hr; 37 C incubation
4. Controls; 23 nL; Tetraoctylammonium bromide 6.4pM to 92 uM
5. Time; 16 hr; 37 C incubation
6. Reagent; 5 uL; MuliTox-Fluor Assay reagent
7. Time; 60 min; Room Temperature
8. Detection; live-cell fluorescence (Ex/Em=405/510); EnVision plate reader
Keywords: cell viability, cytotoxicity, lymphoblastoid cell line, fluorescence, NTPHTS, NTPHTS_NCGC, NIEHS, EPA, DSSTox, MLSMR, MLSCN, NIH Roadmap, qHTS, NCGC
% is set by controls: 0 for no effect and ±100 for the full control effect; potency is the fitted concentration of half-maximal effect.

SMILES	viability change, negative = cytotoxic [%]	Potency
O=[N+]([O-])c1ccc(F)c([N+](=O)[O-])c1	-11.8	–
O=C1C2CC=CCC2C(=O)N1SC(Cl)(Cl)Cl (stereo unspecified)	–	6.31 µM (active) and 5.01 µM (active)
C[C@]12CCC(=O)C[C@@H]1CC[C@@H]1[C@@H]2CC[C@]2(C)[C@@H](O)CC[C@@H]12	6.72	–
O=C1CCO1	-7.09	–
O=[N+]([O-])c1ccccc1	2.57	–
O=Cc1ccco1	1.77	–
[O]=[Cd]	-6.96	–
CC(C)CCON=O	3.5	–
[Cl-].[Cl-].[Hg+2]	–	10 µM (active)
CCOC(=O)c1ccccc1C(=O)OCC	–	inactive
ClC=C(Cl)Cl	7.59	–
NNC(N)=O	1.31	–
COc1ccc2c(c1OC)C(=O)OC2C1c2cc3c(cc2CCN1C)OCO3 (stereo unspecified)	-11.7	–
O=CC=O	-3.04	–
C[C@H]1CCC[C@H](O)CCCCCc2cc(O)cc(O)c2C(=O)O1	-4.96	–
C[C@H]1CC[C@@H]2[C@@H](C)[C@H]3[C@H](C[C@H]4[C@@H]5CC=C6CC(O[C@@H]7O[C@H](CO)[C@H](O)[C@H](O[C@@H]8O[C@H](CO)[C@@H](O)[C@H](O)[C@H]8O)[C@H]7O[C@H]7O[C@@H](C)[C@H](O)[C@@H](O)[C@H]7O)CC[C@]6(C)[C@H]5CC[C@]34C)N2C1 (stereo partly specified)	–	12.6 µM (active)

SMILES	viability change, negative = cytotoxic [%]	Potency
CC(C)(C)c1cc(O)ccc1O	–	inactive
ClC(Cl)(Cl)Cl	–	inactive
ClCC1CO1 (stereo unspecified)	-1.11	–
CCCCCCCCOC(=O)c1ccccc1C(=O)OCCCCCCCC	0.421	–
O=C(O)C(Cl)(Cl)Cl	–	inactive
O=C1C=CC(=O)C=C1	9.73	–
C=CCN=C=S	11.2	–
Clc1ccccc1Cl	-4.23	–
[O]=[Cr](=[O])([OH])[O][Cr](=[O])(=[O])[OH]	–	inactive
O=C/C=C/c1ccccc1	–	inactive
S=C=S	5.66	–
CCCCCl	1.19	–
CC(C)Nc1ccc(Nc2ccccc2)cc1	–	25.1 µM (active)
COC1=CC(=O)O[C@@H](/C=C/c2ccccc2)C1	-7.96	–
Oc1cc(Cl)c(Cl)cc1Cl	2.51	–
